# About 1,700 (0.47%) of roughly 360,000 compounds were called active. This is one part of a sample in which actives are shown more often than they occur. Unmarked numbers belong to inactive results. No stated cut-off is given here; in the data, active means activation above about 15%; inactive means the rest.
# Assay: counter-screen for M1 agonists: effect in parental CHO-K1 cells (AID 602248);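 further: untransfected CHO-K1 host cells lacking M1 receptor as counterscreen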
# Conditions: Fluo-8 calcium fluorescence, at 3 µM, hits give high values, scaled to maximal ATP response, vehicle zero
row,SMILES,activation
1,Cc1cc(C(=O)NNC(=S)Nc2ccccc2C)cs1,7.73%
2,CC(C)C(=O)Nc1ccc2c3c(cccc13)CC2,-0.06%
3,Nc1nc(CSc2nnnn2-c2ccccc2)nc(Nc2ccccc2)n1,1.93%
4,CN1CCN(C(=O)c2cnn(-c3ccccc3)c2NC(=O)c2ccc([N+](=O)[O-])cc2)CC1,0.79%
5,CCOC(=O)c1c(C)oc(C)c(C(=O)OCC)c1=O,0.16%
6,Cn1nnnc1SCC(=O)NNC(=O)c1ccc(Br)cc1,-0.47%
7,Cc1ccc(C(=O)N2CCC(n3nccc3NC(=O)Nc3cccc(F)c3)CC2)cn1,1.73%
8,Oc1ccc2ccc3cccc[n+]3c2c1,25.3% (active)
9,Cc1ccccc1N/C(SCc1ccc(Cl)cc1)=C(/C#N)C(N)=O,0.43%
10,O=C(O)c1cc(Cl)c(Cl)cc1C(=O)Nc1cccc2ncccc12,20.9% (active)
11,CCSC1=NCCN1S(=O)(=O)c1ccc(F)cc1,0.73%
12,COc1ccc(NC(=O)CSc2nncc(=O)n2N)cc1OC,1.17%
13,O=C(NCc1cccs1)C(=O)NCC1OCCCN1S(=O)(=O)c1ccc(F)cc1 (configuration not stated),-0.04%
14,C=C(C)CSc1nnc(-c2ccc(C)cc2)n1N,0.17%
15,COc1cc(OC)c(C(=S)N2CCCC2)cc1OC,-0.12%
16,CCCCNC(=O)c1nc(C2CCN(S(=O)(=O)c3ccc(F)c(F)c3)CC2)oc1-c1cccc(C(F)(F)F)c1,2.76%
17,OCC[C@H]1C[C@H](O)[C@@H](O)[C@]2(Cc3ccccc3CO2)O1,0.07%
18,OCCN1CCN(c2ncnc3c2ncn3[C@H]2CN(Cc3ccco3)C[C@@H](CO)O2)CC1,0.92%
19,O=C(CSc1ccc(Cl)cc1)NC1CC1,-0.25%
20,Cc1ccccc1Nc1nc(N)nc(CSc2ccccc2)n1,0.45%
21,Cc1c(NS(=O)(=O)c2cc(C(=O)NCCc3ccc(F)cc3)cc(Cl)c2Cl)c(=O)n(-c2ccccc2)n1C,-0.45%
22,Cc1cccc(CN2CCC(CNC(=O)Nc3ccc(F)c(Cl)c3)CC2)c1,29.2% (active)
23,C[C@H](CO)N1C[C@H](C)[C@@H](CN(C)S(=O)(=O)c2ccc(Oc3ccccc3)cc2)OCc2cn(nn2)CCCC1=O,0.23%

row,SMILES,activation
1,COc1ccc2c(CN3CCN(S(=O)(=O)c4cccs4)CC3)cc(=O)oc2c1,16.1% (active)
2,S=C1Nc2cc(Cl)ccc2Sc2ccccc21,1.17%
3,O=C(Nc1cc(S(=O)(=O)N2CCCCC2)ccc1Cl)C1COc2ccccc2O1 (configuration not stated),3.15%
4,CCOC(=O)C1CCN(Cc2ccc(-c3ccccc3)cc2)CC1,2.64%
5,C(=N/N1CCN(c2ccccc2)CC1)/c1cccs1,0.31%
6,Cc1cc(OCC(=O)NC2CCN(C)CC2)ccc1[N+](=O)[O-],23.7% (active)
7,COc1cccc(C2c3[nH]c4ccccc4c3CCN2Cc2cccc(C)n2)c1 (configuration not stated),1.31%
8,O=C(O)c1ccc(S(=O)(=O)N2CCOCC2)o1,-0.58%
9,CCCc1nc(-c2ccccc2O)n(-c2ccccc2)n1,-0.09%
10,O=C(NNC(=S)NCc1ccccc1)c1ccc(OC(F)F)cc1,15.8% (active)
11,CCC(C(=O)Nc1ncccn1)(C(F)(F)F)C(F)(F)F,0.01%
12,COc1ccc(CN2C(=O)C(CC(=O)NC3CCCCC3)CC(C(=O)N3CCOCC3)=C2C)cc1 (configuration not stated),0.65%
13,CC(=O)NC(=S)NNC(=O)c1ccc(Br)cc1,-0.94%
14,Cc1oc2nc(SCC(=O)Nc3ccc(S(N)(=O)=O)cc3)nc(NC(=O)c3ccccc3)c2c1C,0.44%
15,C=CC(=O)OCCOCCOCCOCCOC(=O)C=C,0.44%
16,Cc1nn(C(C)C(=O)N2CCOCC2)c(=O)c2nn(-c3ccccc3)c(C)c12 (configuration not stated),2.09%
17,Cc1ccc(-c2cccc([C@H]3[C@@H]4C=CC[C@@H](C)[C@@H]4C(=O)N3Cc3ccccc3)c2)cc1,0.28%
18,CC(=O)Nc1cccc(C(=O)OCC(=O)c2ccc3c(c2)OCO3)c1,3.56%
19,NC(=O)c1ccsc1NC(=O)COC(=O)COc1ccc(C=O)cc1,16.2% (active)
20,COc1ccc(Cl)cc1NC(=O)CN(C)Cc1ccc(OC)c(OC)c1,6.25%
21,Cc1ccc(C)c2c1cc(C)c1nnc(SCC(=O)Nc3cccc(C(=O)O)c3)n12,1.47%
22,O=C(Nc1ncc([N+](=O)[O-])s1)C1COc2ccccc2O1 (configuration not stated),15.9% (active)
23,CCCc1ccc(C(=O)COC(=O)CN2C(=O)NC3(CCCCC3C)C2=O)cc1 (configuration not stated),5.23%

row,SMILES,activation
1,Cc1nc(N)c(Br)c(C)c1Br,-0.78%
2,Cc1c(Cl)c([N+](=O)[O-])nn1CCCC(=O)NC(C)c1ccccc1 (configuration not stated),-0.09%
3,Fc1ccccc1CNC(=S)Nc1ccc(Cl)cc1,11.3%
4,CCCCc1ccc(S(N)(=O)=O)cc1,1.03%
5,O=C(CCN1C(=O)c2ccccc2C1=O)NCCCn1ccnc1,0.76%
6,Cc1ccc(S(=O)(=O)NC(C)C(=O)Nc2ccccc2C(=O)N2CCCC2)cc1 (configuration not stated),-0.4%
7,CC(C)NC(=O)C1(C)CCCCN1Cc1cccc(C(F)(F)F)c1 (configuration not stated),-0.34%
8,Oc1ccccc1N1CCN(c2ncnc3sc(-c4ccccc4)cc23)CC1,18.6% (active)
9,O=C(NCc1ccccc1)C1CCCN(c2nc3ccsc3c(=O)s2)C1 (configuration not stated),18.9% (active)
10,Cc1ccc(Cn2c(C)c(C(=O)NCc3ccccc3C(F)(F)F)sc2=O)cc1,0.82%
11,CCCCC(=O)NCc1ccc(F)cc1,-0.33%
12,O=C(O)C(NS(=O)(=O)c1cccc2nsnc12)c1ccccc1 (configuration not stated),0.41%
13,CCNC(=O)C1(C)CCN(C(=O)c2ccccc2)C1 (configuration not stated),-0.33%
14,COc1ccc(NC2CCCN(C(=O)c3ccncc3)C2)cc1 (configuration not stated),0.4%
15,CCN(CC)CCCC(C)n1c2nc(=O)[nH]c(=O)c-2nc2cc(Cl)ccc21 (configuration not stated),150% (active)
16,Cc1cc(OCC(=O)Nc2c(C)n(C)n(-c3ccccc3)c2=O)ccc1[N+](=O)[O-],0.08%
17,COc1ccc(NC(=O)c2sc(N3CCOCC3)nc2-c2ccccc2)c(OC)c1,1.26%
18,COc1ccc([C@H]2C[C@@H](n3cc(COC(=O)c4ccccc4)nn3)[C@H](O)CN2C(=O)c2cccs2)cc1,4.74%
19,COc1ccc(-n2c(Cc3cccn3C)nnc2SCC(=O)Nc2cc(C)cc(C)c2)cc1,-0.02%
20,CC(C)C(=O)NCC(c1cccs1)S(=O)(=O)c1ccc(F)cc1 (configuration not stated),2.59%
21,Cc1ccc(S(=O)(=O)N2CCC3(CC2)OCCO3)c(C)c1,0.97%
22,O=C1CCC[C@@H]2CC(N3CCCCC3)C[C@@H]3CCN1[C@H]23 (some centres not stated),0.27%
23,Cc1ccc(OCc2cc(C(=O)N(C)CCn3ccnc3C)no2)cc1C,3.36%

row,SMILES,activation
1,COc1cccc(CNCCc2c[nH]c3ccccc23)c1OCc1ccccc1F,23.3% (active)
2,COc1cc(NC(=O)COC(=O)CSc2ccc3ccccc3c2)c(C)cc1[N+](=O)[O-],5.21%
3,COc1cccc(CNn2cn[nH]c2=S)c1OCc1ccccc1,1.05%
4,O=C(c1ccc(=O)oc1)N1CCC(C(O)(c2ccccc2)c2ccccc2)CC1,0.08%
5,O=C(CCCN=C1NS(=O)(=O)c2ccccc21)OCC(=O)c1ccc(F)c(F)c1,16.5% (active)
6,O=C(NCCCN1CCN(c2ccc(F)cc2)CC1)Nc1ccc([N+](=O)[O-])cc1,15.1% (active)
7,O=C(CCN1C(=O)COc2ccccc21)NCCCN1CCN(c2ccc(F)cc2)CC1,0.21%
8,COc1cccc(CNC(=O)CN(C)S(=O)(=O)c2ccc3c(c2)c(=O)n(C)c(=O)n3C)c1,1.02%
9,CN(C)c1ccc(/C=C2\NC(=S)N(Cc3ccccc3)C2=O)cc1,27.4% (active)
10,COc1cc(C(=O)NCc2ccc(-n3cccc3)cc2)cc(OC)c1OC,7.89%
11,CCOC(=O)N1CCN(C(=O)c2ccc3c(c2)N(Cc2ccc(C)cc2)CCS3)CC1,1.01%
12,CN(Cc1cccnc1)C(=O)c1cc(COc2ccc3ncccc3c2)on1,17.9% (active)
13,CCOc1ccc(OCC)c(NC(=O)C2CCN(S(=O)(=O)c3c(C)noc3C)CC2)c1,-0.25%
14,COc1ccc(-c2n[nH]c(C)c2-c2ccccc2OC)c(O)c1,15.4% (active)
15,O=C(OCCN=C1NS(=O)(=O)c2ccccc21)c1cccc([N+](=O)[O-])c1,1.57%
16,CCCCCCCCCCCCN1C(=O)CSC1c1cccnc1 (configuration not stated),1.63%
17,CCSc1nc2sc3c(c2c(=O)[nH]1)CC(C)(C)OC3,0.45%
18,Cc1nc(Cl)c(C#N)c2c1CCCC2,0.61%
19,CCN(Cc1nc2ccccc2c(=O)[nH]1)Cc1cc(=O)oc2cc(C)c(C)cc12,2.83%
20,CC(=O)N1CCC(N(C(=O)Nc2ccc(Cl)cc2)C(C)C)CC1,1.09%
21,CC(NC(=S)Nc1ccc(S(N)(=O)=O)cc1)c1ccc2c(c1)OCO2 (configuration not stated),0.36%
22,Cn1c2c(c(=O)n(C)c1=O)C(c1cccc([N+](=O)[O-])c1)Nc1ccccc1O2 (configuration not stated),0.17%
23,NC(=O)c1ccc(NC(=O)COC(=O)c2c3c(nc4ccccc24)/C(=C\c2ccc4c(c2)OCO4)CCC3)cc1,28.9% (active)

row,SMILES,activation
1,COc1cc(NC(=O)NCC2CCN(Cc3ccc(C)cc3)CC2)cc(OC)c1OC,1.36%
2,CCCn1c(=O)c2ccccc2n2c(SCC(=O)/C(C#N)=C(\C)N)nnc12,-0.17%
3,Cc1ccc(S(=O)(=O)N(Cc2cc3ccccc3[nH]c2=O)CC2CCCO2)cc1 (configuration not stated),5.14%
4,O=C(CC(NC(=O)c1ccccc1)c1ccccc1)Nc1ccc(F)c(F)c1 (configuration not stated),8.06%
5,COc1ccc(NC(=O)Nc2ccc3nsnc3c2)cc1,19.9% (active)
6,Clc1ccc(CSc2nnc([C@@H]3CCCN3)o2)cc1,0.78%
7,COc1cc(OC)c(N2CC(C(=O)Nc3cc(Cl)ccc3N3CCOCC3)CC2=O)cc1Cl (configuration not stated),4.62%
8,N=c1n(Cc2ccc(Cl)cc2)c2ccccc2n1CC(O)c1ccco1 (configuration not stated),1.71%
9,C=CCN1C2CCCC1CC(NC(=S)Nc1cccc(OC)c1)C2 (configuration not stated),1.29%
10,CCOc1ccc(C(=O)NC2CCN(S(=O)(=O)CC)CC2)cc1,0.96%
11,CCOC(=O)COc1ccc(Cl)cc1C1NC(=O)NC(C)=C1C(C)=O (configuration not stated),0.08%
12,COc1ccc(OC)c(NC(=O)C2CCCN2S(=O)(=O)c2cccc3nsnc23)c1 (configuration not stated),0.61%
13,COc1ccc(OCC(=O)OCC(=O)Nc2ccc(S(=O)(=O)N3CCCCC3)cc2)cc1,0.75%
14,CCn1c(CNC(=O)c2cc(OC)c(OC)c(OC)c2)cc2cc(C)ccc21,20.6% (active)
15,CCOC(=O)c1ccc(N=C2SC(C(=O)NC)CC(=O)N2CCc2ccccc2)cc1 (configuration not stated),0.37%
16,CN(NC(=O)C1CC(=O)N(c2ccccc2)C1)C1=NS(=O)(=O)c2ccccc21 (configuration not stated),-0.27%
17,COc1c(N2CCN(C(=S)Nc3ccccc3F)C(C)C2)c(F)cc2c(=O)c(C(=O)O)cn(C3CC3)c12 (configuration not stated),0.37%
18,CCOC(=O)CC1=CC(=O)Nc2ccccc2N1,0.86%
19,O=C(CCCN1CCc2[nH]c3ccc(F)cc3c2C1)c1ccc(F)cc1,24% (active)
20,Cc1ccc(NC(=O)CC2S/C(=N/N=C3\CCCc4ccccc43)NC2=O)cc1 (configuration not stated),12.4%

# Reference: PubChem BioAssay AID602248 (The Scripps Research Institute Molecular Screening Center, 2012)
